From PubChem BioAssay (NCATS) come the findings set out here.

Inconclusive results are not listed. Activity calls are given as the source filed them. Unless noted, calls follow the shape of the dose curve; as a rule, active = well fitted curve in the direction sought with a large enough effect; inconclusive = small, poorly fitted or top-dose-only effect, or another doubt; inactive = no such curve, though single readings can be large; an effect the other way counts as inactive or inconclusive. Where only a bound is given, the exact number is not on record here.

The target in assay [1] is Glucocorticoid receptor (Homo sapiens) (UniProt P04150). The assay can be described thus: GR-GFP Redistribution (AID 450;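 active = compounds whose dose series gives a full or clear partial fitted curve of increased nuclear translocation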; also: potency is read from the fitted curve at half-maximal effect). Particulars: U2OS GR-GFP nuclear translocation, laser cytometry, 2 h.
The target in assay [2] is Mitogen-activated protein kinase 10 (Mus musculus) (UniProt Q61831). Description: JNK3 AlphaScreen Assay (AID 530; active = well fitted curve in either direction with a large enough effect, not every such curve was filed as active;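 also: kinase came from lysate of stimulated human HepG2 cells; signal reports phosphorylation of biotinylated GST-cJun 1-79 at Ser73 with 10 µM ATP; % is scaled to controls: 0 for no effect and ±100 for the full control effect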). The procedure, abridged: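 JNK3 came from HepG2 lysates pre-activated with IL-1beta and TNF-alpha and phosphorylated biotinylated GST-cJun (1-79) at 10 uM ATP, pH 7.6, room temperature. Compounds were titrated. AlphaScreen signal used anti-phospho-cJun (Ser73) antibody.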
(In general: In Alpha technology, singlet oxygen from a donor bead excites a nearby acceptor bead.)

The nature of assay [3]: qHTS Assay for Lipid Storage Modulators (AID 1519; calls by dose curve; as to activity change, negative = inhibition: % is scaled to controls: 0 for no effect and ±100 for the full control effect). To be noted: Drosophila S3 cells, BODIPY lipid droplet/cell ratio, laser cytometry, cells loaded with oleic acid. An outline of the steps:
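Cells seeded at 5,000 per well were treated with compounds over a concentration series and loaded with oleic acid (400 uM, as added). Lipid droplet fluorescence (488 nm excitation, 500-530 nm channel) was read by laser-scanning cytometry and normalized to 20 uM Triacsin C.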
Background: Quantitative high-throughput screening tests each substance at several concentrations.

For assay [4], the target named is Ubiquitin carboxyl-terminal hydrolase 1 (Homo sapiens) (UniProt O94782). The assay can be described thus: Inhibitors of USP1/UAF1: Pilot qHTS (AID 504865).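 Also: rhodamine fluorescence freed from ubiquitin-rhodamine substrate followed over time; top concentration of the series differs between compounds; % is scaled to controls: 0 for no effect and ±100 for the full control effect; nearly all actives have a fitted effect of over 35% in size.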 An outline of the steps: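 Enzyme-free wells gave the negative control, while test wells held 1nM USP1/UAF1 preincubated with compound for 15 min at room temperature. Ub-Rho at 150nM final started the reaction, and fluorescence at 480/540 nm was recorded kinetically.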

The target in assay [5] is DNA dC->dU-editing enzyme APOBEC-3G (Homo sapiens) (UniProt Q9HC16). Description: qHTS for inhibitors of Vif-A3G interactions: Validation (AID 588379). Also: 0% is about no effect. The procedure, abridged:
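HeLa cells stably expressing Vif and A3G-eYFP, 700 cells/well, incubated overnight at 37 deg C, then exposed to compound overnight at 37 deg C. Inhibition of Vif-mediated degradation read as increased yellow fluorescence (Ex 488/Em 500-530) by laser-scanning cytometry.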

Assay [6] deals with Zika virus NS2B-NS3 protease. Description: Primary screen GU AMC qHTS for Zika virus inhibitors (AID 1347154).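 Also: 0% = no-inhibitor control and -100% = no-enzyme control; nearly all actives have a fitted effect of over 70% in size.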 An outline of the steps: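 Unlinked Zika NS2B hydrophilic domain/NS3 protease domain noncovalent complex (25 nM final) in 10 mM Tris-HCl pH 8.0, 0.01% Tween 20, with AMC peptide substrate. Fluorescence (ex 340, em 450 nm) change over 15 min, room temperature; percent inhibition fitted to 4-parameter Hill equation.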

The nature of assay [7]: Counterscreen qHTS for small molecule stabilizers of the endoplasmic reticulum resident proteome: GLuc-NoTag assay (AID 1508627).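 Also: SH-SY5Y cells given compound then 100 nM thapsigargin to empty ER calcium; 0% = thapsigargin alone and -100% = DMSO vehicle control.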 The procedure, abridged: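 SH-SY5Y cells stably expressing constitutively secreted GLuc (no SERCaMP tag) were pre-incubated 5 h, treated with compound for 19 h, then 100 nM thapsigargin for 4 h at 37C; medium GLuc read by coelenterazine luminescence.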
For orientation: A counterscreen serves to expose hits that act by an unwanted route or on another target.

A short description of assay [8]: Primary qHTS for small molecule stabilizers of the endoplasmic reticulum resident proteome: Secreted ER Calcium Modulated Protein (SERCaMP) assay (AID 1508630). Also: % is scaled to controls: 0 for no effect and ±100 for the full control effect. The procedure, abridged: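 GLuc-SERCaMP-expressing SH-SY5Y cells, pretreated 16 h with compound, are challenged with thapsigargin to empty ER calcium stores; after 4 h, coelenterazine is added directly to the medium and luminescence is imaged.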

Assay [9] concerns the target Glucocorticoid receptor (Homo sapiens) (UniProt P04150). Description: GR-EFC Redistribution (AID 451; calls by dose curve; also: potency is read from the fitted curve at half-maximal effect). To be noted: CHO-K1 GR-EFC translocation, beta-gal luminescence, 2 h. An outline of the steps: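 CHO-K1 cells stably expressing nuclear-localized β-gal enzyme acceptor and GR fused C-terminally to the enzyme donor fragment; ligand-driven nuclear translocation restores β-gal by complementation. Compounds titrated up to 46 uM final, 2 h at 37 °C; luminescence read.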

Assay [10] in a line: Cell Viability qHTS for small molecule stabilizers of the endoplasmic reticulum resident proteome (AID 1508629).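 Also: human SH-SY5Y neuroblastoma cells carrying the GLuc-SERCaMP reporter; compound exposure about 46 h in total before the viability read; % is scaled to controls: 0 for no effect and ±100 for the full control effect.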 To be noted: cell viability counter-screen, 100 nM thapsigargin for final 4 h.

Glucocorticoid receptor (Homo sapiens), sequence (P04150 whole entry, looked up, the tested form may be a part): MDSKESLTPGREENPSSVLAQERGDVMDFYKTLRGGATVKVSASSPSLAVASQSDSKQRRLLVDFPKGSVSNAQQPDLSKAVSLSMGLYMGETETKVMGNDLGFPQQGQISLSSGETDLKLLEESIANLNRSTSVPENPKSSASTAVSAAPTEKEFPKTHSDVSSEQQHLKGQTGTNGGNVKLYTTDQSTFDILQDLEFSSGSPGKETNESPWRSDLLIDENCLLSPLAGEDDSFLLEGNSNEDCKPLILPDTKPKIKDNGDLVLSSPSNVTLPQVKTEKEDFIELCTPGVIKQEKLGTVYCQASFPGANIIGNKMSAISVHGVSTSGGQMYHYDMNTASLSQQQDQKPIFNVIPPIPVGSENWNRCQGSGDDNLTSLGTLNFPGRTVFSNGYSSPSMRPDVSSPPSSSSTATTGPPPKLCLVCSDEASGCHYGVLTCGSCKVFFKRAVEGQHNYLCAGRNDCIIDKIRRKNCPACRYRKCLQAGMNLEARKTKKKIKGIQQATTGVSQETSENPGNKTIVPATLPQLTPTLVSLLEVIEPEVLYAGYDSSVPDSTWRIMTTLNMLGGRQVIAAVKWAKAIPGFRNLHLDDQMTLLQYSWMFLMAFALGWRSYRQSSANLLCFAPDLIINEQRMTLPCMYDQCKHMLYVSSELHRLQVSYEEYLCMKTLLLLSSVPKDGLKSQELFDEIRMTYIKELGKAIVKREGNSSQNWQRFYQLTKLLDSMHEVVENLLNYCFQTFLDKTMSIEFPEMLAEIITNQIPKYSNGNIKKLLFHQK
DNA dC->dU-editing enzyme APOBEC-3G (Homo sapiens), sequence (Q9HC16 whole entry, looked up): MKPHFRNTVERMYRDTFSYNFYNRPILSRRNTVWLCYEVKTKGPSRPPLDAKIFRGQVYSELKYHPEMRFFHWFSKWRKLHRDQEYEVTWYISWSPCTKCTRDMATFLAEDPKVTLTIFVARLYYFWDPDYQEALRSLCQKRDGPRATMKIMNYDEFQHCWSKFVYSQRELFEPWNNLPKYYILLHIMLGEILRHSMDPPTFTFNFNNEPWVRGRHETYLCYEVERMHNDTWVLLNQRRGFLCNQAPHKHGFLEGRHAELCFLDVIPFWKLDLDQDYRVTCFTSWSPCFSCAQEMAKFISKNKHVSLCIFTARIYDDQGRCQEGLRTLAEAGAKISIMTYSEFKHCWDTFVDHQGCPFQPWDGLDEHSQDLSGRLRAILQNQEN
Ubiquitin carboxyl-terminal hydrolase 1 (Homo sapiens), sequence (O94782 whole entry, looked up): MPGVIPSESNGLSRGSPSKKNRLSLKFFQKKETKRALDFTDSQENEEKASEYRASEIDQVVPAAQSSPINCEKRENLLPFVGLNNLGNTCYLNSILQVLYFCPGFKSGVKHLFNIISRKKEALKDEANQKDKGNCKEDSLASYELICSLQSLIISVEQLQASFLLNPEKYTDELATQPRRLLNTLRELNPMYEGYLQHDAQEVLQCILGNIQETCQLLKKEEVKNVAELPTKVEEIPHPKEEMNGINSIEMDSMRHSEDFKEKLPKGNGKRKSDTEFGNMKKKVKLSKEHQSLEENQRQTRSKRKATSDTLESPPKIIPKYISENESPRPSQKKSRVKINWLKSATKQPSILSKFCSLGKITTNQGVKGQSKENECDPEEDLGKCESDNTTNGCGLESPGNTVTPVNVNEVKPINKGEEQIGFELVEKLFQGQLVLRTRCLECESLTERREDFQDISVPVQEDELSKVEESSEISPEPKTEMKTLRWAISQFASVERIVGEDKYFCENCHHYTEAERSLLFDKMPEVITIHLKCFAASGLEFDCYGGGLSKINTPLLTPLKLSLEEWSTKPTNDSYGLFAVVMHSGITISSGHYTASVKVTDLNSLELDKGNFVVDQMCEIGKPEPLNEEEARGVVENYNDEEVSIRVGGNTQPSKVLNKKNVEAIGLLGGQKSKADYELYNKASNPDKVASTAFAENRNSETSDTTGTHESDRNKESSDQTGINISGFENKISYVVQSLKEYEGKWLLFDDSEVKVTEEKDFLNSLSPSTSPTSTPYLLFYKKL

Regarding `O[C@@H]1[C@H](O)[C@H]2[C@@H](O)CCN2C[C@@H]1O`, the Potency in [1] is > 46 µM (inactive). In addition, in assay [2], the molecule was called inactive. The activity change, negative = inhibition in assay [3] (at 57.5 µM (top of the series)) is -2.53% (inactive). For the same molecule, the values for the max response in assay [3] (measured here: cell count channel max response) and in assay [3] (measured here: lipid channel max response) were 7.43% and 6.33%, respectively. The Potency entry in assay [4], in [5], in assay [6], in assay [7] and in assay [8] was “inactive” throughout.
For the molecule `CC(C)(O)C1O[C@H]2CC[C@@]3(C)[C@@](O)(CC[C@H]4Cc5c([nH]c6ccccc56)[C@@]43C)C2=CC1=O` (stereo partly specified), the Potency result in [6], in [7] and in assay [8] was “inactive” throughout.
Turning to `CN1CC[C@@]2(c3cccc(O)c3)Cc3nc4ccccc4cc3C[C@H]2C1`, the Potency in assay [1] and in [9] was > 46 µM (inactive) throughout. In addition, the result in [2] was inactive. For the same molecule, the Potency entry in assay [4], in [5], in [6] and in assay [7] was “inactive” throughout. Further, the max response in [10] was -3.73% (inactive).
